The structures appear in SMILES notation. About 720 (1.1%) of roughly 66,000 compounds were called active. Cut-off read from the data, not from the text of the source: active = normalised signal below about 0.5; inactive = the rest, inconclusive results apart. The full list was thinned out, with actives kept by preference.

The target in the experiment is Chromobox protein homolog 7 (Homo sapiens) (UniProt O95931). The experiment is described as follows: CBX7 chromodomain binding inhibitors, primary screen, biochemical, AlphaScreen (AID 1224903). The note with it: AlphaScreen His6-CBX7 / biotin-H3K27me3 peptide binding, stronger effect = lower value; z-score: measured here: z-score of CBX7 signal. A general note: In Alpha technology, singlet oxygen from a donor bead excites a nearby acceptor bead.
Chain of Chromobox protein homolog 7 (Homo sapiens) (O95931 whole entry, looked up): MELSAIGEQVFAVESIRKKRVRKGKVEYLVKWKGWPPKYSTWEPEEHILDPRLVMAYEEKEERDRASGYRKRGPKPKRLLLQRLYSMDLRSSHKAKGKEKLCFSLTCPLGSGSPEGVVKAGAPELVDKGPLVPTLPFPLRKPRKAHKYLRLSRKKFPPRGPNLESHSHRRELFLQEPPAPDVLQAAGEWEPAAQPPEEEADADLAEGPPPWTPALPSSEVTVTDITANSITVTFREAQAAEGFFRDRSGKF
For the molecule `O=C(NCc1ccccc1)C1CCN(c2nc3ccccc3o2)CC1`, the normalised signal (fraction of DMSO) is 1.02 (inactive) and the z-score was 0.778.
Regarding `Cc1ccc(C(C)C)c(OCc2nnc(NC(=O)c3ccc(Br)cc3)s2)c1`, the normalised signal (fraction of DMSO) is 1.06 (inactive) and the z-score came out at 0.262.
As for `Cc1ccc(Cc2cnc(CN(C)C)c(O)c2)cc1`, the normalised signal (fraction of DMSO) was 0.477 (active) and the z-score was -6.92.
Turning to `CCc1ccc(NC(=O)Cn2c(SCc3cccc(F)c3)nc3ccncc32)cc1`, the normalised signal (fraction of DMSO) was 1.06 (inactive) and the z-score was 0.594.
The matching figures for `CCCn1cnc2cc(NCc3cc(OC)ccc3OC)ccc21`: 0.919 (inactive) and -2.03.
Turning to `COc1cc(Cl)c(C)cc1NC(=O)c1n[nH]c(=O)c2ccccc12`, the normalised signal (fraction of DMSO) is 1.01 (inactive) and the z-score is 0.38.
For `Cc1sc2ncnc(NCC3(c4ccccc4)CCCC3)c2c1C`, the normalised signal (fraction of DMSO) was 1.08 (inactive) and the z-score is 1.89.
Take `CCOC(=O)c1cnc2c(C)cc(C)cc2c1Nc1cccc(OC)c1`: the normalised signal (fraction of DMSO) was 1.03 (inactive) and the z-score was 0.43.
Regarding `Cc1ccc(-c2nnc(Nc3ccc(C(=O)N(C)C)cc3)c3ccccc23)cc1S(N)(=O)=O`, the normalised signal (fraction of DMSO) was 1.08 (inactive) and the z-score was 2.41.
Regarding `CCOC(=O)CNC(=O)c1cc2c(n(-c3ccc(C)cc3)c1=O)CCCC2=O`, the normalised signal (fraction of DMSO) was 1.19 (inactive) and the z-score stood at 0.796.
Regarding `CC(=O)N1CCC(N(C(=O)Nc2ccc(Cl)cc2)C2CCCCCC2)CC1`, the normalised signal (fraction of DMSO) is 1.02 (inactive) and the z-score came to 0.287.
On to `COc1ccc(CCNC(=O)CSc2nc3ccccc3[nH]2)cc1OC`, for which the normalised signal (fraction of DMSO) is 1.07 (inactive) and the z-score was 0.758.
`CC1CCCCN1CCCNC(=O)C1CCC(=O)N1C1CCCC1` (stereo not drawn): the normalised signal (fraction of DMSO) was 1.05 (inactive) and the z-score was found to be 1.64.
With `CC1CCC(NC(=O)C2c3ccccc3C(=O)N2Cc2ccc3c(c2)OCO3)CC1` (stereo not drawn), the normalised signal (fraction of DMSO) is 1.04 (inactive) and the z-score came to 0.918.
With `Cn1c(C(=O)NCCCSC2CCCCC2)cc2sc(Cl)cc21`, the normalised signal (fraction of DMSO) is 1.03 (inactive) and the z-score was 0.498.
With `COc1ccc2[nH]c(C)c(CCNS(=O)(=O)c3ccc(Cl)c(OC)c3)c2c1`, the normalised signal (fraction of DMSO) is 0.845 (inactive) and the z-score is -0.316.
With `COc1ccc(Nc2cc(C(=O)NC3CC3)c3ccccc3n2)c(OC)c1`, the normalised signal (fraction of DMSO) was 0.865 (inactive) and the z-score is -2.17.
As to `CCCN1C(=O)C(O)(CC(=O)c2ccc(CC)cc2)c2cc(Br)ccc21` (stereo not drawn), the normalised signal (fraction of DMSO) is 0.0492 (active) and the z-score was -1.07.
Take `COc1ccc(OC)c(Cc2nc3cc(C)c(C)cc3[nH]c2=O)c1`: the normalised signal (fraction of DMSO) was 0.964 (inactive) and the z-score was -1.09.
For `CCOC(=O)C1CCCN(c2c(N3CC(C)CC(C)C3)c(=O)c2=O)C1` (stereo not drawn), the normalised signal (fraction of DMSO) was 0.898 (inactive) and the z-score was -2.3.
Regarding `O=C(Nc1ccc(C(F)(F)F)cc1)c1n[nH]c(=O)c2ccccc12`, the normalised signal (fraction of DMSO) is 1.17 (inactive) and the z-score was 1.04.
`CC1CCCCC1NS(=O)(=O)c1ccc2c(c1)CCN2C(=O)C1CCC1` (stereo not drawn): the normalised signal (fraction of DMSO) was 0.937 (inactive) and the z-score was -2.14.
On to `COc1ccc(-c2noc(N(C)CC(=O)N3CCN(C)CC3)n2)cc1`, for which the normalised signal (fraction of DMSO) is 1.02 (inactive) and the z-score was 0.593.
On to `COCCCNC(=O)c1c[nH]c2ccc(S(=O)(=O)N(C)c3cccc(C)c3)cc2c1=O`, for which the normalised signal (fraction of DMSO) was 1.02 (inactive) and the z-score is 0.264.
With `CCc1cc(C)cc(OCC(O)Cn2cnc3ccccc32)c1` (stereo not drawn), the normalised signal (fraction of DMSO) is 0.88 (inactive) and the z-score is -3.02.
Consider `COCCN(CCOC)S(=O)(=O)c1ccc(C(=O)Nc2nnc(-c3cccs3)o2)cc1`, for which the normalised signal (fraction of DMSO) is 0.698 (inactive) and the z-score was -6.83.
Regarding `O=C(O)c1ccc(Nc2nc(-c3ccccc3)c3cc(Br)ccc3n2)cc1`, the normalised signal (fraction of DMSO) was 1.05 (inactive) and the z-score came to 2.04.
As for `O=C(Nc1ccc(-c2nc3ccccc3o2)c(O)c1)c1ncn[nH]1`, the normalised signal (fraction of DMSO) is 0.308 (active) and the z-score was -19.7.
For `Cc1cccc(CCNC(=O)CCCNS(=O)(=O)c2ccc3c(c2)CCC(=O)N3)c1`, the normalised signal (fraction of DMSO) is 1.06 (inactive) and the z-score was 2.11.
In the case of `Cc1ccc2c(c1)C(c1ccc(F)cc1)N(C(=O)c1ccc(S(=O)(=O)N3CCCC3)cc1)CC(=O)N2` (stereo not drawn), the normalised signal (fraction of DMSO) is 0.859 (inactive) and the z-score was -1.94.
For the molecule `Cc1ccc(-c2nc3c(C)cccn3c2Nc2ccc3c(c2)OCCO3)cc1`, the normalised signal (fraction of DMSO) is 0.63 (inactive) and the z-score was -13.9.
For the molecule `O=C(CSCc1cnn(-c2ccccc2)c1-n1cccc1)NC1CC1`, the normalised signal (fraction of DMSO) was 0.986 (inactive) and the z-score was -0.615.
Take `COc1ccc(CCNC(=O)CSc2nc3ccccc3nc2Cc2ccc(F)cc2)cc1OC`: the normalised signal (fraction of DMSO) was 0.48 (active) and the z-score was -8.99.
In the case of `Cc1ccc(C(C)C)cc1OCC(O)Cn1cnc2ccccc21` (stereo not drawn), the normalised signal (fraction of DMSO) is 0.815 (inactive) and the z-score is -2.55.
As to `COc1ccc(N2CC(C(=O)Nc3ccc(C(C)C)cc3)CC2=O)cc1` (stereo not drawn), the normalised signal (fraction of DMSO) is 1.06 (inactive) and the z-score was found to be 0.0758.
The like results for `CCc1c(-c2ccccc2)nc2ccccc2c1C(=O)NCC1COc2ccccc2O1` (stereo not drawn) were, in that order, 0.762 (inactive) and -0.941.
As for `COc1ccc(-c2nc(-c3ccc(F)cc3)c(-c3ccc(F)cc3)[nH]2)cc1OC`, the normalised signal (fraction of DMSO) was 0.322 (active) and the z-score was -13.4.
Consider `CCC(CO)NCC(O)COCc1ccc(Cl)cc1` (stereo not drawn), for which the normalised signal (fraction of DMSO) was 1.05 (inactive) and the z-score is 0.823.
`COCCNC(=O)c1ccc2c(c1)N=C(C)c1cc(Br)ccc1S2`: the normalised signal (fraction of DMSO) is 0.995 (inactive) and the z-score is -0.23.
With `CN(C)S(=O)(=O)c1ccc(C(=O)Nc2nnc(-c3ccccc3Cl)o2)cc1`, the normalised signal (fraction of DMSO) was 0.145 (active) and the z-score is -14.4.
For `Fc1cnc(Nc2ccc(Cl)cc2)nc1Nc1ccc(Cl)cc1`, the normalised signal (fraction of DMSO) is 1.05 (inactive) and the z-score was 0.523.
`CC(=O)Nc1ncc2c(n1)CC(c1cccs1)CC2=O` (stereo not drawn): the normalised signal (fraction of DMSO) is 0.997 (inactive) and the z-score was -0.0863.
The matching figures for `CCCCn1c(C2CC(=O)N(c3ccc(CC)cc3)C2)nc2ccccc21` (stereo not drawn): 0.96 (inactive) and -0.9.
Turning to `CCNc1cc(Nc2ccccc2)c2c3c(onc13)-c1ccccc1C2=O`, the normalised signal (fraction of DMSO) was 0.816 (inactive) and the z-score is -3.56.

Values taken from PubChem BioAssay AID1224903 (Bradner/Qi Labs at DFCI, 2016).
